PubChem BioAssay (NCI)
The panel holds about 83,000 compounds, 20% with a hit somewhere; the sample as a whole holds those more often.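 A percent growth of 40 corresponds to 60% growth inhibition; 0 means no net growth; -100 means all cells died. Active threshold: below 10.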 A number with no mark means an inactive call. Active and inactive are the calls of the source.

system: NCI-H23 lung; assay: NCI-60 one-dose screen, 48 h (100 = growth as untreated, 0 = no growth, -100 = all killed); settings: 10 µM

SMILES | growth
CC(C)[N+]1(C)C2CC[C@@H]1CC(OC(=O)C(CO)c1ccccc1)C2 (stereo partly drawn) | 92%
Cc1c2c[n+](C(C)C)ccc2c(C)c2c1[nH]c1ccccc12 | 6.42% (active)
Cc1ccc(-n2c(C)nn3c(=O)c4c5c(sc4nc23)CN(C)CC5)cc1 | 97.4%
CCCCCCCCCCCCCCCCCC[n+]1ccc2c(C)c3c(c(C)c2c1)c1cc(O)ccc1n3CC | 4.06% (active)
Cc1c2cnccc2c(C)c2c1c1cc(O)ccc1n2C(C)C | 0.21% (active)
COc1ccc(C(=O)CSc2nc(-c3cc(OC)ccc3OC)cc(-c3ccc(OC)cc3)c2C#N)cc1 | 91.6%
CCn1c2ccc(O)cc2c2c(C)c3c[n+](C)ccc3c(C)c21 | 19.2%
Cc1ccccc1N1C(=O)c2cc(S(N)(=O)=O)c(Cl)cc2NC1C (stereo not drawn) | 101%
N#Cc1c(-c2ccc(Cl)cc2)cc(-c2cc(O)ccc2O)nc1N | 11.2%
CN1CCc2c(sc3nc4n(-c5ccc(Cl)cc5)c(=O)[nH]n4c(=O)c23)C1 | 97.4%
Cn1c2ccccc2c2c3[nH][nH]c(=O)c3c3c4ccccc4[nH]c3c21 | 19.2%
O=C1c2c(c3c4ccccc4n(CCCCCCN4CCOCC4)c3c3[nH]c4ccccc4c23)C(=O)N1O | 81.5%
Nc1ccccc1NC(=O)c1ccc(CCCC(=O)Nc2ccc(C3CC3N)cc2)cc1 (stereo not drawn) | 37.2%
Nc1nc(-c2cccnc2)nc2c1sc(=S)n2-c1ccccc1 | 103%
Nc1cc(-c2ccncc2)c[nH]c1=O | 102%
COc1cc2c3c(n([C@H]4CCOC4)c(=O)c2cc1OC)-c1cc2c(cc1C3=O)OCO2 | 17.4%
C=C/C(C)=C/C[C@]1(C)[C@H](C)[C@@H](OC(=O)CCC)[C@H](O)[C@@]23C(=C[C@H](OC)C[C@@H]12)[C@@H](OC(=O)CCC)O[C@H]3OC(C)=O | -15.9% (active)
Fc1ccc2[nH]cc(-c3nc(-c4ccsc4)cs3)c2c1 | 83.6%
CN1CCc2c(sc3nc4n(-c5ccc(Cl)cc5)cnn4c(=O)c23)C1 | 91.8%
O=C(CCCNC(=O)c1nc(-c2ccccc2)n(-c2ccccc2)n1)NO | 101%

SMILES | growth
Nc1ccc(-c2cccs2)cc1NC(=O)c1ccc(CCCC(=O)Nc2ccc(C3CC3N)cc2)cc1 (stereo not drawn) | 86.3%
CCOC(=O)c1sc2ncnc(Nc3ccc(NC(=O)Nc4ccc(Cl)cc4)cc3)c2c1C | 52.2%
CCNc1nc(C(F)(F)F)nc2c1sc(=S)n2-c1ccccc1 | 93.4%
COc1ccc([C@H]2[C@H](C(=O)Nc3cccnc3)c3ccccc3C(=O)N2c2ccccc2)cc1 | 90.5%
O=C(CCCCNC(=O)c1nc(-c2ccccc2)n(-c2ccccc2)n1)NO | 87%
COc1cc(CNC(=O)C2CSC3(C)c4ccccc4C(=O)N23)cc(OC)c1OC (stereo not drawn) | 96.9%
COc1cc2c3c(n(C4CCNCC4)c(=O)c2cc1OC)-c1cc2c(cc1C3=O)OCO2 | -59.4% (active)
C[C@@H](O)[C@H]1C(=O)N2C(C(=O)O)=C(SC3CN[C@H](C(=O)N(C)C)C3)[C@H](C)[C@H]12 (stereo partly drawn) | 97.2%
COc1cc2c3c(n([C@@H]4CCOC4)c(=O)c2cc1OC)-c1cc2c(cc1C3=O)OCO2 | 22.8%
CCOC(=O)c1sc2ncnc(Nc3ccc4c(cnn4C(=O)Nc4ccc(C)c(Cl)c4)c3)c2c1C | 91.4%
CN1C(C(=O)Nc2ccccn2)=C(O)c2sc(Cl)cc2S1(=O)=O | 99.6%
CCCN1CN2C(=O)N3CN(CCC)CN4C(=S)N(C1)C2C34 (stereo not drawn) | 100%
COc1ccc(-c2cc(-c3cc(OC)ccc3OC)nc(N)c2C#N)cc1 | 68.8%
c1cncc(-c2csc(-c3c[nH]c4ccccc34)n2)c1 | 84.4%
c1cnc2[nH]cc(-c3nc(-c4ccsc4)cs3)c2c1 | 80.2%
COc1ccc(-c2nn(-c3cccc(Cl)c3)cc2C=C(C#N)C#N)cc1 | -45.2% (active)
CCOC(=O)c1sc2ncnc(Nc3ccc4c(cnn4C(=O)Nc4ccccc4)c3)c2c1C | 60.6%
CCCCCC(=O)O[C@]1(C(C)=O)CCC2C3CCC4=CC(=O)CC[C@]4(C)C3CC[C@@]21C (stereo partly drawn) | 22.1%
CCn1cc(CNc2ccc(C(=O)Nc3ccc4ccccc4c3)cc2)c(C)n1 | 52.9%
O=c1[nH]c(=O)n(C2C[C@H](O)[C@@H](CO)O2)cc1C(F)(F)F (stereo partly drawn) | 98.1%

system: NCI-H226 lung; assay: as above; settings: 10 µM

SMILES | growth
CC(C)[N+]1(C)C2CC[C@@H]1CC(OC(=O)C(CO)c1ccccc1)C2 (stereo partly drawn) | 103%
Cc1c2c[n+](C(C)C)ccc2c(C)c2c1[nH]c1ccccc12 | 27.4%
Cc1ccc(-n2c(C)nn3c(=O)c4c5c(sc4nc23)CN(C)CC5)cc1 | 98.3%
CCCCCCCCCCCCCCCCCC[n+]1ccc2c(C)c3c(c(C)c2c1)c1cc(O)ccc1n3CC | 58%
Cc1c2cnccc2c(C)c2c1c1cc(O)ccc1n2C(C)C | 79.3%
COc1ccc(C(=O)CSc2nc(-c3cc(OC)ccc3OC)cc(-c3ccc(OC)cc3)c2C#N)cc1 | 88.4%
CCn1c2ccc(O)cc2c2c(C)c3c[n+](C)ccc3c(C)c21 | 26.1%
Cc1ccccc1N1C(=O)c2cc(S(N)(=O)=O)c(Cl)cc2NC1C (stereo not drawn) | 112%
N#Cc1c(-c2ccc(Cl)cc2)cc(-c2cc(O)ccc2O)nc1N | 94.8%
CN1CCc2c(sc3nc4n(-c5ccc(Cl)cc5)c(=O)[nH]n4c(=O)c23)C1 | 94.7%
Cn1c2ccccc2c2c3[nH][nH]c(=O)c3c3c4ccccc4[nH]c3c21 | 65.8%
O=C1c2c(c3c4ccccc4n(CCCCCCN4CCOCC4)c3c3[nH]c4ccccc4c23)C(=O)N1O | 66.7%
Nc1ccccc1NC(=O)c1ccc(CCCC(=O)Nc2ccc(C3CC3N)cc2)cc1 (stereo not drawn) | 27.5%
Nc1nc(-c2cccnc2)nc2c1sc(=S)n2-c1ccccc1 | 95.8%
Nc1cc(-c2ccncc2)c[nH]c1=O | 103%
COc1cc2c3c(n([C@H]4CCOC4)c(=O)c2cc1OC)-c1cc2c(cc1C3=O)OCO2 | 20.8%
C=C/C(C)=C/C[C@]1(C)[C@H](C)[C@@H](OC(=O)CCC)[C@H](O)[C@@]23C(=C[C@H](OC)C[C@@H]12)[C@@H](OC(=O)CCC)O[C@H]3OC(C)=O | -52.9% (active)
Fc1ccc2[nH]cc(-c3nc(-c4ccsc4)cs3)c2c1 | 78.5%
CN1CCc2c(sc3nc4n(-c5ccc(Cl)cc5)cnn4c(=O)c23)C1 | 92.2%

SMILES | growth
O=C(CCCNC(=O)c1nc(-c2ccccc2)n(-c2ccccc2)n1)NO | 85.6%
Nc1ccc(-c2cccs2)cc1NC(=O)c1ccc(CCCC(=O)Nc2ccc(C3CC3N)cc2)cc1 (stereo not drawn) | 108%
CCOC(=O)c1sc2ncnc(Nc3ccc(NC(=O)Nc4ccc(Cl)cc4)cc3)c2c1C | 87.3%
CCNc1nc(C(F)(F)F)nc2c1sc(=S)n2-c1ccccc1 | 88.5%
COc1ccc([C@H]2[C@H](C(=O)Nc3cccnc3)c3ccccc3C(=O)N2c2ccccc2)cc1 | 95.9%
O=C(CCCCNC(=O)c1nc(-c2ccccc2)n(-c2ccccc2)n1)NO | 83.9%
COc1cc2c3c(n(C4CCNCC4)c(=O)c2cc1OC)-c1cc2c(cc1C3=O)OCO2 | -43.8% (active)
C[C@@H](O)[C@H]1C(=O)N2C(C(=O)O)=C(SC3CN[C@H](C(=O)N(C)C)C3)[C@H](C)[C@H]12 (stereo partly drawn) | 99.2%
COc1cc2c3c(n([C@@H]4CCOC4)c(=O)c2cc1OC)-c1cc2c(cc1C3=O)OCO2 | 24.2%
CCOC(=O)c1sc2ncnc(Nc3ccc4c(cnn4C(=O)Nc4ccc(C)c(Cl)c4)c3)c2c1C | 87.6%
CN1C(C(=O)Nc2ccccn2)=C(O)c2sc(Cl)cc2S1(=O)=O | 106%
COc1ccc(-c2cc(-c3cc(OC)ccc3OC)nc(N)c2C#N)cc1 | 63.7%
c1cncc(-c2csc(-c3c[nH]c4ccccc34)n2)c1 | 84.1%
c1cnc2[nH]cc(-c3nc(-c4ccsc4)cs3)c2c1 | 74.4%
COc1ccc(-c2nn(-c3cccc(Cl)c3)cc2C=C(C#N)C#N)cc1 | 25.4%
CCOC(=O)c1sc2ncnc(Nc3ccc4c(cnn4C(=O)Nc4ccccc4)c3)c2c1C | 109%
CCCCCC(=O)O[C@]1(C(C)=O)CCC2C3CCC4=CC(=O)CC[C@]4(C)C3CC[C@@]21C (stereo partly drawn) | 52.7%
CCn1cc(CNc2ccc(C(=O)Nc3ccc4ccccc4c3)cc2)c(C)n1 | 51%
O=c1[nH]c(=O)n(C2C[C@H](O)[C@@H](CO)O2)cc1C(F)(F)F (stereo partly drawn) | 107%
